Measurements published in PubChem BioAssay AID588342 (National Center for Advancing Translational Sciences (NCATS), 2011).
Out of some 360,000 compounds screened, about 25,000 (6.9%) were called active. Roughly 9% stayed inconclusive and do not appear here. Calls follow the shape of the dose curve; as a rule, active = well fitted inhibition curve with a large enough effect; inconclusive = small, poorly fitted or top-dose-only effect; inactive = flat fitted curve, though single readings scatter. The sample as a whole holds a higher share of actives than the screen did.

target: Luciferin 4-monooxygenase (Photinus pyralis) (UniProt P08659); assay: qHTS profiling assay for firefly luciferase inhibitor/activator using purifed enzyme and Km concentrations of substrates (counterscreen for miR-21 project); conditions: purified FLuc, luminescence inhibition; series mostly up to 57.5 µM; activity change, negative = inhibition: at the top concentration; also: nearly all actives have a fitted effect of over 55% in size;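 as to activity change, negative = inhibition: plate controls were vehicle for no effect and reference inhibitor for full effect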
Sequence (P08659 whole entry, looked up): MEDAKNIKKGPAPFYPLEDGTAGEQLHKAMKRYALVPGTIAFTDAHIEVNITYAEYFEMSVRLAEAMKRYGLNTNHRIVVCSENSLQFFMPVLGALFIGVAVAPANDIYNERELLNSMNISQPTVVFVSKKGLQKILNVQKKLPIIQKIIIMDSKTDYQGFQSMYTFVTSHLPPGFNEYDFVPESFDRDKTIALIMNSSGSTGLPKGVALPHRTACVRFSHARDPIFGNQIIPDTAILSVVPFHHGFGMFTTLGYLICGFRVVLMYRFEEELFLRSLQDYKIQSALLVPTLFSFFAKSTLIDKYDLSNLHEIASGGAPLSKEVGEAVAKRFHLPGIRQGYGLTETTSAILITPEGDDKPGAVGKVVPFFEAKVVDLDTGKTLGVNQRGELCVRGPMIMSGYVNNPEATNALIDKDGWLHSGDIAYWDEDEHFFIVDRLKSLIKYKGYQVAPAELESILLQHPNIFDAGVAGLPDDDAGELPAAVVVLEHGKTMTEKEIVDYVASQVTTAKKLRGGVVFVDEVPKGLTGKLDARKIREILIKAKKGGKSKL
From the text: MLPCN Grant: 1 R21 NS059478-01 (miR-21 grant) Assay Provider: NCGC NCGC Assay Overview: Firefly (Photinus pyralis) luciferase is one of the most commonly used transcriptional reporters for a number of reasons. It is considered one of the more dynamically responsive reporters -that is, responsive to changes in reporter transcription - as it requires no post-translational modifications and is enzymatically active directly after protein synthesis (Wood, 1998). Additionally, the half-life of the luciferase protein is short relative to other reporter-gene products (Wood, 1995). Whereas reporters with long half-lives potentially allow for increased signal due to accumulation of reporter-gene product, once accumulated in the cell, dynamic changes in reporter-gene expression may be difficult to detect(Fan and Wood, 2007; Almond et al., 2004). It has been shown that wild-type P. pyralis luciferase has a half-life of approximately […] hours in mammalian cells (Thompson et al., 1991). Firefly luciferase reporter-gene assays are also generally considered one of the most sensitive assay types (Wood, 1995; Wood, 1998). Although light produced in a bioluminescence reaction is of lower intensity than that produced during fluorescence emission, this is offset by little to no background light inherent to luminescent assays. Thus the luciferase reporter can be expressed at much lower levels than fluorescent proteins while still providing robust signal. # However, it was initially observed, in 1991, by Thompson et al., that compounds that resemble the substrates of firefly luciferase (FLuc) can act as competitive inhibitors of the enzyme, and that these compounds, upon interaction with luciferase in the cell, can actually stabilize the protein and increase its half-life. Accumulated intracellular FLuc protein can be measured as an increase in luminescence signal, upon addition of detection reagents (which contain high concentrations of FLuc substrates) commonly used in high-throughput screening. In cell-based reporter gene assays that use FLuc as the reporter gene to quantitate the potential influence of a given compound against the target biology, this apparent increase in luminescence can mistakenly be interpreted as identification of a compound that is active against the target of interest. This is the case for the miR-21 FLuc reporter gene assay used to identify inhibitors of the miR-21 pathway (PubChem AID 2289) - compounds of interest will inhibit miR-21 biogenesis/expression or activity, and are identified by causing an increase in luminescence, due to increased FLuc translation. However, FLuc inhibitory compounds that stabilize the FLuc protein will give an identical read-out, making it difficult to distinguish compounds that are active against the target from those active against FLuc. Previous profiling work to determine the prevalence of compounds that affect FLuc enzymatic activity (PubChem AID 411) identified that ~3% of the MLSMR library (then at ~72K) inhibited FLuc. […] Since the MLSMR had grown to ~350K compounds, and since it was expected that a significant percentage of compounds found active in the miR-21 FLuc assay would be FLuc inhibitors, the library was screened for activity against FLuc using a biochemical assay of purified FLuc and KM concentrations of FLuc substrates (D-luciferin and ATP).
NCGC Assay Protocol Summary: Reagents: 50mM Tris acetate, pH 7.5; 10mM Mg acetate; 10uM D-luciferin (Sigma #L9504); 10uM ATP; 0.01% Tween-20; 0.05% BSA; 10nM P. pyralis luciferase (Sigma #L9506) Control compounds used were two known firefly luciferase inhibitors (compounds (2) and (5) in Auld et al., 2010), and DMSO. […]

Row | SMILES | Potency | activity change, negative = inhibition
1 | CC(C)(C)C(=O)Nc1ccc(-c2cn3cccnc3n2)cc1 | 7.57 µM (active) | –
2 | CCCCn1c(N)c(N(CC)C(=O)c2ccc(N(C)S(=O)(=O)c3ccc(C)cc3)cc2)c(=O)[nH]c1=O | – | 3.09% (inactive)
3 | CC(=O)c1sc(NC(=O)c2ccc(C)cc2)nc1C | 1.9 µM (active) | –
4 | CCOc1cccc(NC(=O)c2ccc(F)c(S(=O)(=O)N(CC)c3cccc(C)c3)c2)c1 | – | -8.56% (inactive)
5 | COC(=O)C1CCN(C(=O)c2cc(=O)[nH]c3ccccc23)CC1 | – | -3.07% (inactive)
6 | CCC(C)NC(=O)Cn1c(=O)n(-c2ccc(Cl)cc2)c(=O)c2c3c(sc21)CCCC3 (centres undefined) | – | 1.6% (inactive)
7 | Cc1ccc(NC(=O)CC2S/C(=N/N=C3\CCCc4ccccc43)NC2=O)cc1 (centres undefined) | – | 3.18% (inactive)
8 | Cc1cc(C)n2nc(C(=O)OCC(=O)N(C)CC(=O)Nc3ccc(F)cc3)nc2n1 | – | 4.22% (inactive)
9 | CCOc1ccc(NC(=O)CCC(=O)NNC(=O)NC2CCCCC2)cc1 | – | 1.41% (inactive)
10 | O=C(CSc1ncnc2sccc12)N1CCN(C(=O)c2cccs2)CC1 | – | -7.48% (inactive)
11 | CCOc1ccc(CNC(=O)C2CCCN(S(=O)(=O)N(CC)c3ccc(OCC)cc3)C2)cc1 (centres undefined) | – | -14.8% (inactive)
12 | CCSc1nnc(-c2cc3c(s2)-c2ccccc2CC3)o1 | 10.7 µM (active) | –
13 | CC(C)CCC(C)NC(=O)c1ccc2nccnc2c1 (centres undefined) | – | -15% (inactive)
14 | O=C(Nc1ccccc1)O/N=C1/CCCc2occc21 | 16.9 µM (active) | –
15 | O=C(NCCOc1ccccc1)c1ccccc1 | 4.78 µM (active) | –
16 | COc1ccc(CNC(=O)/C(C#N)=C/c2cccc(OC)c2OC)cc1 | – | -12.6% (inactive)
17 | O=C(c1cc(-c2ccccc2O)on1)N1CCCC1 | 6.75 µM (active) | –
18 | Cc1cccc(Nc2nc(C)nc(N)c2S(=O)(=O)c2ccccc2)c1 | – | -1.97% (inactive)
19 | Cc1cccc(N2CCN(S(=O)(=O)c3ccc4[nH]c5c(c4c3)CCCCC5)CC2)c1C | – | -0.0208% (inactive)
20 | Cc1cccc(OC(=O)c2sc3ncn(C)c(=O)c3c2C)c1 | 12 µM (active) | –
21 | COc1cc(C#Cc2ccc3cc(CCCO)oc(=O)c3c2)cc(OC)c1 | 4.78 µM (active) | –
22 | O=S(=O)(NC1CCN(S(=O)(=O)c2ccc3c(c2)OCCO3)CC1)c1c(F)cccc1F | – | -2.54% (inactive)
23 | Cc1ccccc1NC(=O)Cn1c(=O)n(Cc2ccco2)c(=O)c2ccc(C(=O)NC3CCCC3)cc21 | – | -0.556% (inactive)
24 | Cc1ccc(S(=O)(=O)N(NC2=NS(=O)(=O)c3ccccc32)C(=O)c2ccccc2)cc1 | – | 7.5% (inactive)
25 | CCN(CC)CCNC(=O)c1ccc(NS(=O)(=O)c2ccc3c(c2)OCCO3)cc1 | – | 5.41% (inactive)
26 | CCOC(=O)C1CCCN(C(=O)Cn2ncc3c(C)n(Cc4ccc(F)cc4)c(C)c3c2=O)C1 (centres undefined) | – | -11.5% (inactive)
27 | O=C(CCCOc1ccccc1)Nc1cccc(C(=O)O)c1 | 15.1 µM (active) | –

Row | SMILES | Potency | activity change, negative = inhibition
28 | Cc1nnc(C)n1-c1ccc(C(=O)Nc2cccc(Br)c2)cc1 | – | -0.53% (inactive)
29 | COc1ccccc1Nc1nnc(SC(C)C(=O)NC2CC2)s1 (centres undefined) | – | 3.74% (inactive)
30 | CCOC(=O)Cc1csc(NC(=O)CSc2nc(C)cc(=O)[nH]2)n1 | – | -11% (inactive)
31 | Cc1ccc(C(=O)NC2CCN(C(=O)Nc3ccc(F)cc3)CC2)cc1 | – | -1.62% (inactive)
32 | COc1ccccc1OCCNc1cc(N2CCOCC2)ccc1[N+](=O)[O-] | 15.1 µM (active) | –
33 | O=C(c1ccncc1)N1CCN(c2ccc3ccccc3n2)CC1 | – | 4.69% (inactive)
34 | Cc1ccc(C(C[N+](=O)[O-])c2c(C)cc3ccccn23)cc1 (centres undefined) | – | 0.648% (inactive)
35 | CCCC[C@]12Cc3cc(OC)c(OC)cc3C(O1)C1=C(CC3(CCCCC3)OC1=O)O2 | – | -0.0926% [at 11.5 µM] (inactive)
36 | CN(C)S(=O)(=O)c1cccc(NC(=S)N/N=C/C(=O)c2ccccc2)c1 | – | -12.4% (inactive)
37 | COc1ccc(C2CC(c3cccs3)=NN2c2nc(C)c(C(C)=O)s2)cc1OC (centres undefined) | – | 2.84% (inactive)
38 | O=C(CN1C(=O)COc2ccc(S(=O)(=O)N3CCOCC3)cc21)N1CCN(c2cccc(Cl)c2)CC1 | – | 0.0356% (inactive)
39 | N#Cc1ccc(CSc2nnc3ccccn23)cc1 | – | -0.254% (inactive)
40 | CCCc1nc2c(C)cc(-c3nc4ccccc4n3C)cc2n1Cc1ccc(-c2ccccc2C(=O)O)cc1 | 13.5 µM (active) | –
41 | CCn1ncc(C2=NOC(C(=O)Nc3ccccc3C(=O)OC)C2)c1C (centres undefined) | – | -0.901% (inactive)
42 | N#C/C(=C(/O)COC(=O)COc1ccc(Cl)cc1)c1nc2ccccc2[nH]1 | – | -0.937% (inactive)
43 | CC(=O)c1cc2c(cc1N)OCO2 | – | 3.19% (inactive)
44 | O=[N+]([O-])c1ccccc1NCc1ccccc1Cl | – | -11.8% (inactive)
45 | C(=N\n1cnnc1)/c1cccnc1 | – | 0.209% (inactive)
46 | O=C(NCCCO)C(=O)Nc1c2c(nn1-c1ccccc1)CSC2 | – | -8.71% (inactive)
47 | O=C(Nc1nnc(CCN2CCCCC2)s1)c1cccc(Cl)c1 | – | -2.89% (inactive)
48 | O=C(NNS(=O)(=O)c1ccccc1C(F)(F)F)c1cc2ncc(C(F)(F)F)cc2s1 | – | 0.509% (inactive)
49 | CC1=NOC(=O)/C1=C\c1ccccc1 | – | -18.5% (inactive)
50 | CC12CCC(C(=O)N3CCN(c4ncccn4)CC3)(c3nc4ccccc4nc31)C2(C)C (centres undefined) | – | 4.23% (inactive)
51 | O=C(NCc1cccc(Cl)c1)C1=CC=CN2CCS(=O)(=O)N=C12 | – | 7.06% (inactive)
52 | O=C(c1cccc(Br)c1)N1CCN(Cc2cc(=O)n3nc(-c4ccccc4)sc3n2)CC1 | – | -2.55% (inactive)
53 | COc1ccccc1NC(=O)CSc1oc(-c2ccco2)nc1S(=O)(=O)c1ccc(Br)cc1 | – | -4.64% (inactive)
54 | COc1ccc2[nH]c(C(=O)N3CCN(C)CC3)c(C)c2c1 | – | -4.15% (inactive)
